Compounds with a hit are over-represented: about 12% of the library has one in this group of screens.
BAZ2B inh = qHTS Assay for Inhibitors of BAZ2B | AlphaScreen BAZ2B-H3K14Ac peptide displacement | Potency, µM (series often up to 114 µM), for inactives: at the top dose activity change, negative = inhibition, hits mostly inhibitors | actives 4.4% (n = 360,000) | AID 504333, 2011; note: % is set by controls: 0 for no effect and ±100 for the full control effect; nearly all actives have a fitted effect of over 60% in size
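AlphaScreen luminescence quantifies BAZ2B engagement of H3K14Ac peptide; the protein and biotinylated peptide are both at 50 nM final, buffer PBS pH 7.4 with 0.01% Tween-20, all steps at room temperature.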
Sfp inh = qHTS Assay for Inhibitors of Bacillus subtilis Sfp phosphopantetheinyl transferase (PPTase); Potency, µM, without a hit: largest response in the series, negative = inhibition, hits mostly inhibitors; actives 3.5% (n = 310,000); AID 1490, 2009; 4'-phosphopantetheinyl transferase ffp (Bacillus subtilis), Q9F4F7; Biochemical Sfp PPTase activity, qHTS;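 note: the enzyme is Sfp with the accession as filed and its product quenches rhodamine fluorescence; 0% = enzyme reaction without inhibitor and -100% = no enzyme wells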
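Buffer: 50 mM Hepes-Na pH 7.6, 10 mM MgCl2, 0.01% Nonidet P-40, 0.01% BSA. Enzyme 15 nM, pre-exposed to compound 15 min; substrates then added and fluorescence change tracked over 30 min.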
TDP1 inh = qHTS Assay for Inhibitors of Tyrosyl-DNA Phosphodiesterase (TDP1); Potency, µM (highest dose often 130 µM), inactives show at the top dose activity change, negative = inhibition, usual class: inhibitors; actives 0.28% (n = 350,000); Tyrosyl-DNA phosphodiesterase 1 (Homo sapiens), Q9NUW8; recombinant TDP1, AlphaScreen DNA substrate cleavage; note: % is set by controls: 0 for no effect and ±100 for the full control effect; nearly all actives have a fitted effect of over 40% in size
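Here, a 5' biotin and 3' phosphotyrosine-FITC DNA oligonucleotide reports Tdp1 activity: intact substrate bridges AlphaScreen beads, while cleavage leaves a 3' phosphate and drops signal. All incubations at room temperature.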
G9a inh = qHTS Assay for Inhibitors of Histone Lysine Methyltransferase G9a. Histone-lysine N-methyltransferase EHMT2 (Homo sapiens), Q96KQ7. Potency, µM (titrated, usually from 102 µM), for inactives: at the top dose activity, negative = inhibition, usual class: inhibitors. G9a H3K9 monomethylation, AlphaScreen, 2 h. actives 8.8% (n = 350,000). AID 504332, 2011; note: % is set by controls: 0 for no effect and ±100 for the full control effect; nearly all actives have a fitted effect of over 75% in size
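Using a bead-based AlphaScreen, monomethylated H3K9 product from 2 h room-temperature reactions (G9a 20 nM, peptide 500 nM, SAM 20 uM) was detected with 0.5 ug/mL rabbit anti-H3K9me1 antibody.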
JMJD2A Tudor inh = qHTS Assay for Inhibitors of JMJD2A-Tudor Domain; Lysine-specific demethylase 4A (Homo sapiens), O75164; AlphaScreen JMJD2A-Tudor / H3K4me3 peptide binding; Potency, µM (top dose mostly 114 µM), without a hit: at the highest dose activity change, negative = inhibition, usual class: inhibitors; actives 4.4% (n = 390,000); AID 504339, 2011; note: % is set by controls: 0 for no effect and ±100 for the full control effect; nearly all actives have a fitted effect of over 50% in size
HP1b binding inh = HTS for Inhibitors of HP1-beta Chromodomain Interactions with Methylated Histone Tails | Chromobox protein homolog 1 (Homo sapiens), P83916 | AlphaScreen HP1-beta / biotin-H3K9me3 peptide binding | Potency, µM (titrated, usually from 114 µM), for inactives: at the top dose activity change, negative = inhibition, hits mostly inhibitors | actives 0.56% (n = 390,000) | AID 540317, 2011; note: nearly all actives have a fitted effect of over 70% in size
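HP1-beta protein (50 nM final) preincubated 30 min at room temperature with biotinylated H3(1-18)K9me3 peptide (50 nM) in PBS pH 7.4, 0.01% Tween-20, then compound added for 30 min. AlphaScreen streptavidin donor/nickel chelate acceptor beads (10 ug/mL final), 30 min dark, luminescence read.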
* = called active by the depositor; [ ] = another dose, or the depositor's remark. Calls come from the whole dose curve; as a rule, active = well fitted curve in the direction sought with a large enough effect; inconclusive = small, poorly fitted or top-dose-only effect, or another doubt; inactive = no such curve, though single readings can be large; an effect the other way counts as inactive or inconclusive. Potency is the fitted concentration of half-maximal effect.

How did Cc1ccc(-c2cc(C(=O)NCCc3ccccc3)c3c(-c4ccc(C)cc4)[nH]nc3n2)cc1 do in these assays?
BAZ2B inh: 5.2%; TDP1 inh: 5.3%; G9a inh: -1.6%[59 µM]; JMJD2A Tudor inh: 12.0%; HP1b binding inh: 22.1%

Results for Cc1ccc(NC(=O)CSc2nnc(N)s2)cc1S(=O)(=O)N1CCOCC1 ?
BAZ2B inh: -6.6%; TDP1 inh: -0.2%; G9a inh: 50.1µM*; JMJD2A Tudor inh: -15.8%; HP1b binding inh: 7.3%

How did COc1ccc2c(c1)-c1nc(NC(=O)c3cccs3)sc1CC2 do in these assays?
BAZ2B inh: -10.8%; Sfp inh: -19.1%; TDP1 inh: 1.5%; G9a inh: inconclusive; JMJD2A Tudor inh: -21.5%; HP1b binding inh: 30.9%

Results for Cc1cccc(NC(=O)COc2ccc(-c3nn(C)c(=O)c4ccccc34)cc2)c1 ?
BAZ2B inh: -1.3%; Sfp inh: -7.8%; TDP1 inh: 3.8%; G9a inh: 4.7%; JMJD2A Tudor inh: -18.6%; HP1b binding inh: 1.1%

Results for Cc1nc(C)c(CCNC(=O)c2cccc(Cl)c2)s1 ?
BAZ2B inh: 10.2%; Sfp inh: -1.8%; TDP1 inh: -0.6%; G9a inh: 79.4µM*; JMJD2A Tudor inh: 2.1%; HP1b binding inh: 17.8%

How did COc1ccccc1N1CCN(S(=O)(=O)c2cc(C(F)(F)F)cc(C(F)(F)F)c2)CC1 do in these assays?
BAZ2B inh: 4.3%; Sfp inh: 12.0%; TDP1 inh: 2.6%; JMJD2A Tudor inh: -3.7%; HP1b binding inh: 44.8%

Results for O=C(O)Cc1sc(Nc2cccc3ccccc23)nc1-c1ccc(F)cc1 ?
BAZ2B inh: -22.6%; Sfp inh: 1.5%; G9a inh: 44.7µM*; JMJD2A Tudor inh: -12.3%; HP1b binding inh: 3.6%

How did CCN(CC)CCN(C(=O)c1ccc(C(=O)c2ccccc2)cc1)c1nc2cc3c(cc2s1)OCO3 do in these assays?
BAZ2B inh: inconclusive; Sfp inh: -9.6%; TDP1 inh: 9.8%; G9a inh: 39.8µM*; JMJD2A Tudor inh: inconclusive; HP1b binding inh: 3.4%

What do the screens show for `Nc1ncnc2c1ncn2[C@@H]1O[C@H](COP(=O)(O)OP(=O)(O)CP(=O)(O)O)[C@@H](O)[C@H]1O`?
Sfp inh: 1.3%; TDP1 inh: 11.0%; G9a inh: -4.6%[59 µM]

How did CN1C(=O)/C(=C/c2cn(CC(=O)N3CCCCC3)c3ccccc23)NC1=S do in these assays?
BAZ2B inh: -27.1%; Sfp inh: -0.1%; TDP1 inh: 2.4%; G9a inh: 39.8µM*; JMJD2A Tudor inh: -29.1%; HP1b binding inh: 41.3%

What do the screens show for `CCCS(=O)(=O)Nc1c(C(=O)OC)[nH]c2ccccc12`?
BAZ2B inh: 1.1%; Sfp inh: -10.0%; TDP1 inh: 3.8%; G9a inh: 50.1µM*; JMJD2A Tudor inh: 0.0%; HP1b binding inh: 23.8%

Results for Cc1oc(-c2ccc3c(c2)OCCO3)cc1C(=O)NC(CCC(=O)O)C(=O)O (centres undefined) ?
BAZ2B inh: inconclusive; Sfp inh: 17.8µM*; TDP1 inh: -3.1%; G9a inh: inconclusive; JMJD2A Tudor inh: -11.1%; HP1b binding inh: 46.3%

What do the screens show for `O=C(COc1ccccc1)Nc1nnc(S(=O)(=O)N2CCCC2)s1`?
BAZ2B inh: inconclusive; Sfp inh: 5.2%; TDP1 inh: 10.3%; G9a inh: 8.91µM*; JMJD2A Tudor inh: inconclusive; HP1b binding inh: 46.3%

How did COc1ccc(NC(=O)CN2CCN(CC(=O)Nc3ccccc3Cl)CC2)cc1Cl do in these assays?
BAZ2B inh: -11.5%; Sfp inh: -3.9%; TDP1 inh: 3.2%; JMJD2A Tudor inh: -4.7%[57.1 µM]; HP1b binding inh: 9.0%

What do the screens show for `Cc1cc(NC(=O)CSc2nnc3c(C)cc4cc5c(cc4n23)OCO5)no1`?
BAZ2B inh: -3.2%; Sfp inh: 12.7%; TDP1 inh: -13.5%; G9a inh: 35.5µM*

Results for Cc1cccc(NC(=O)CN2C(=O)N/C(=C/c3ccc(C)o3)C2=O)c1 ?
BAZ2B inh: 4.0%; Sfp inh: 11.2µM*; TDP1 inh: 3.2%; G9a inh: 35.5µM*; JMJD2A Tudor inh: 79.4µM*; HP1b binding inh: -25.5%

Results for CC1(C)CC2CC(C)(CN2C(=O)c2cc(-c3ccccc3)on2)C1 (centres undefined) ?
BAZ2B inh: 12.5%; Sfp inh: -7.3%; G9a inh: -2.4%; JMJD2A Tudor inh: 9.0%; HP1b binding inh: 39.6%

What do the screens show for `Cn1nc(C(C)(C)C)c([N+](=O)[O-])c1C(=O)NCCO`?
BAZ2B inh: 10.1%; Sfp inh: -10.9%; TDP1 inh: 1.9%; G9a inh: 0.0%; JMJD2A Tudor inh: 50.1µM*; HP1b binding inh: 8.2%

What do the screens show for `COc1cc(/C=C2/N=C(c3ccccc3)OC2=O)c(F)cc1OCc1ccccc1`?
JMJD2A Tudor inh: -23.6%; HP1b binding inh: 45.9%

What do the screens show for `O=C(c1cccc(F)c1)N1CCC[C@@]2(CCN(Cc3nccs3)C2)C1`?
Sfp inh: 18.7%; G9a inh: -2.6%[12.7 µM]

How did Cc1cccc(-n2cc(-c3ccccc3)c3c(=O)[nH]cnc32)c1 do in these assays?
BAZ2B inh: 44.7µM*; Sfp inh: -14.8%; TDP1 inh: 5.5%; G9a inh: inconclusive; JMJD2A Tudor inh: 79.4µM*; HP1b binding inh: inconclusive

Results for CCOc1ccc(NC(=S)Nc2cccnc2)cc1 ?
BAZ2B inh: -14.0%; Sfp inh: inconclusive; TDP1 inh: 5.1%; G9a inh: 44.7µM*; JMJD2A Tudor inh: -10.0%; HP1b binding inh: -9.4%

Results for CCC/C(C#Cc1ccsc1)=C1/c2ccccc2C(=O)N1c1ccccc1 ?
TDP1 inh: -1.6%; JMJD2A Tudor inh: -6.3%; HP1b binding inh: 30.9%

What do the screens show for `COc1ccc(NC2=Nc3cccc4cccc2c34)cc1OC`?
BAZ2B inh: -39.0%[57.1 µM]; Sfp inh: -18.4%; TDP1 inh: 7.0%; G9a inh: inconclusive; JMJD2A Tudor inh: inconclusive; HP1b binding inh: -17.7%

Results for CNC(=S)N(CCc1c(C)[nH]c2ccc(C)cc12)Cc1cccs1 ?
Sfp inh: 13.8%; TDP1 inh: 6.9%; G9a inh: 44.7µM*; JMJD2A Tudor inh: inconclusive; HP1b binding inh: -4.0%
